This is a sample that favours compounds with a hit; in the whole collection about 7.3% have one here.
p53 reactivation – mutant p53 re-activation in reporter cells; H1299 p53-A138V BP100-luciferase reporter, luminescence, 24 h; Potency, µM (doses to about 92.2 µM), for the others: top-dose activity change, positive = activation, hits mostly activators; 320,000 tested, 0.063% active; note: % of control where 0% means no effect; nearly all actives have a fitted effect of over 45% in size
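p53-null H1299 cells stably carrying temperature-sensitive p53-A138V and a BP100-luciferase reporter were pinned with compounds (4-point, 1:5 series) and held 24 hrs at 37 deg C. Luminescence was read 10 min after detection reagent.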
NPC1 prom act – NPC1 promoter activation | Huh7 NPC1 promoter luciferase reporter, 24 h | Potency, µM (doses to about 9.22 µM), for the others: top-dose activation, most hits filed as activators | 320,000 tested, 2.4% active | AID 485313; note: % of control where 0% means no effect; nearly all actives have a fitted effect of over 60% in size
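Cells: Huh7 expressing luciferase under the NPC1 promoter, 1500/well. Seeded 2 h, compound added, incubated 24 h at 37 °C. Luciferase reagent, 10 min ambient, then luminescence.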
SMN2 splice enh – enhancers of SMN2 splice variant expression. 210,000 tested, 2.8% active. AID 1458. Potency, µM (doses to about 46.1 µM), for the others: at the highest dose activity change, positive = activation, most hits filed as activators. HEK293 SMN2-luciferase splicing reporter, luminescence, 30-36 h; note: % of control where 0% means no effect; nearly all actives have a fitted effect of over 55% in size
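HEK293 cells carry an SMN2 […]–luciferase reporter in which exon 7 inclusion puts luciferase in frame. Cells were plated 10-12 h before compound addition, then incubated 30-36 h at 37C. ONE-Glo luminescence was read; sodium butyrate at 4.5 mM final served as control.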
ELG1 genotoxic – genotoxicity induction in ELG1-luciferase HEK293T cells; HEK293T ELG1-luciferase reporter, luminescence, 16 h; AID 504466; 330,000 tested, 1.3% active; Potency, µM (top dose mostly 46 µM), for inactives: at the top dose activity change, positive = activation, actives largely listed as activators; note: % of control where 0% means no effect; nearly all actives have a fitted effect of over 60% in size
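Quantitative HTS format in 1536-well plates. HEK293T ELG1-luciferase reporter cells receive test compound and are incubated 16 hr at 37 °C, 5% CO2; ONE-Glo added, 30 min room temperature, then luminescence read.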
FLuc modulator – firefly luciferase modulation, counter-screen for miR-21 project; Potency, µM (titrated, usually from 57.5 µM), without a hit: at the top dose activity change, negative = inhibition, usual class: inhibitors; purified FLuc, Km substrates, luminescence inhibition; 360,000 tested, 6.9% active;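 note: plate controls were vehicle for no effect and reference inhibitor for full effect; nearly all actives have a fitted effect of over 55% in size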
Target sequence (P08659 whole entry, looked up): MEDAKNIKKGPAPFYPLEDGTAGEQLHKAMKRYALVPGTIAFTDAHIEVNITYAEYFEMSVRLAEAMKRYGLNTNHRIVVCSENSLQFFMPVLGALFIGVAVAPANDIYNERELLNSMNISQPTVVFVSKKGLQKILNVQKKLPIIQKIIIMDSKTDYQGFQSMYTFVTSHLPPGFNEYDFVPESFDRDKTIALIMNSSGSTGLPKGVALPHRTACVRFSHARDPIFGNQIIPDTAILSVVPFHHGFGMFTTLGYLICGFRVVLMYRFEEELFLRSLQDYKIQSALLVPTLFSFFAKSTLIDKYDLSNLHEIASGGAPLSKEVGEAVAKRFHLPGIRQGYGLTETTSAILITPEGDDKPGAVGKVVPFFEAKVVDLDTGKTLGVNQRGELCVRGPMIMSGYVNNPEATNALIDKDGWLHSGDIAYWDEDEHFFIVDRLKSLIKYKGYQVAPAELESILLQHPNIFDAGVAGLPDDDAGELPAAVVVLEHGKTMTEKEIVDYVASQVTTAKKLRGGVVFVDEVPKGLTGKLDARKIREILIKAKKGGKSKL
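Purified P. pyralis luciferase (10nM final) with 10uM D-luciferin and 10uM ATP (Km levels) in 50mM Tris acetate pH 7.5, 10mM Mg acetate, 0.01% Tween-20, 0.05% BSA; qHTS 6-point titration, ~60 µM downward; luminescence read.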
Rab9 prom act – Rab9 promoter activation; Huh7 Rab9 promoter-luciferase reporter, luminescence, 24 h; Potency, µM (titrated, usually from 9.22 µM), inactives show at the highest dose activation, negative = inhibition, most hits filed as activators; 320,000 tested, 2.8% active; note: % of control where 0% means no effect; nearly all actives have a fitted effect of over 60% in size
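Promoter activation is measured as luciferase luminescence in Huh7 cells stably transfected with a Rab9 promoter–luciferase construct, following 24 h compound exposure at 37 °C and 10 min reagent incubation at ambient temperature.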
Starred values were filed as active, the others as inactive; ? = inconclusive; · = no result given; [ ] = remark or other dose. Calls come from the whole dose curve; as a rule, active = well fitted curve in the direction sought with a large enough effect; inconclusive = small, poorly fitted or top-dose-only effect, or another doubt; inactive = no such curve, though single readings can be large; an effect the other way counts as inactive or inconclusive. Potency is the fitted concentration of half-maximal effect.

SMILES	p53 reactivation	NPC1 prom act	SMN2 splice enh	ELG1 genotoxic	FLuc modulator	Rab9 prom act
CCc1ccccc1NC(=O)CSc1nnc(COc2ccccc2Cl)o1	·	·	-10%	·	17µM*	·
O=C(Nc1ccon1)c1csc2c1CCCC2	19%	8%	-3%	8%	?	9%
CC(=O)NCCc1nc2cc(NC(=O)Nc3ccccc3)ccc2n1C	?	2.2µM*	·	?	6.7µM*	4µM*
Clc1ccc(OCc2cc(-c3ccccc3)no2)c(Cl)c1	-4%	0.5µM*	0.5µM*	?	0.38µM*	0.63µM*
O=C(COc1ccccc1)Nc1ccc(C(=O)OCc2cc(=O)n3nc(C4CC4)sc3n2)cc1	·	·	·	·	0%	·
Cc1c(-c2cccc(NC(=O)Cc3ccccc3)c2)nc2ncccn12	·	·	·	·	-16%	·
N#C/C(=C\c1ccccn1)c1nc2ccccc2s1	?	2%	15%	?	3.4µM*	?
COc1nc(C)nc2c1sc1nc3c(cc12)COC(C)(C)C3	?	2.5µM*	14µM*	8.2µM*	13µM*	2µM*
CCSc1nnc(NC(=O)c2cccc3ccccc23)s1	1%	-1%	3%	1%	-2%	-3%
COc1ccc(C(=O)Nc2nnc(C(C)C)s2)cc1OC	·	·	28%	·	·	·
CCN(CC)S(=O)(=O)c1ccc2c(c1)c(=O)c(C(=O)N1CCN(c3cc(C)ccc3C)CC1)cn2C	·	·	-15%	·	-3%	·
CN1CCS/C1=C/C=C1\SC(=S)N(CC(=O)O)C1=O	2%	0%	·	-1%	15µM*	-2%
Cc1cn2c(=O)cc(COC(=O)c3cccc(NC(=O)COc4ccccc4Cl)c3)nc2s1	·	·	·	·	4.8µM*	·
CC(C)c1c(C(=O)N/N=C/c2ccc(Cl)cc2Cl)nnn1-c1nonc1N	9%	3%	·	5%	6µM*	0%
O=C(NNC(=S)Nc1ccccc1)c1ccc2ncccc2c1	0%	7%	14%	5%	?	?
Cc1nnc(NC(=O)c2ccco2)s1	11%	-1%	6%	7%	0%	2%
Cc1ccc(NC(=O)c2cc(N(C)C)ccc2[P+](=O)O)cc1	?	11%	-7%	?	19µM*	2%
COc1ccc(C=Nc2cccnc2N)cc1	?	8%	·	8%	11µM*	12%
COc1ccc(N2C(=O)CCC2(C#N)c2ccc(Br)cc2)cc1 (configuration not stated)	-2%	1%	-4%	4%	1%	-2%
O=C(NCc1ccccc1)NC1(C(=O)N2CCOCC2)CCCCC1	-6%	-1%	-14%	0%	1%	-1%
CC(C)(CO)NC(=O)Nc1ccc(Cl)c(Cl)c1	8%	-3%	-2%	-7%	-5%	-2%
NC(=O)c1ccccc1NC(=O)/C=C/c1ccccc1	?	?	?	?	6µM*	1.8µM*
O=C(Nc1ccccc1)NC1CCCCC1	22%	21%	?	23%	?	?
Cc1ccc2nc(CCc3ccc(N)cc3)[nH]c2c1	·	2.8µM*	·	?	15µM*	3.2µM*
Cc1cccnc1NC(=O)/C=C/c1ccc2c(c1)OCO2	?	2.5µM*	16µM*	?	19µM*	2.8µM*
SMILES	p53 reactivation	NPC1 prom act	SMN2 splice enh	ELG1 genotoxic	FLuc modulator	Rab9 prom act
CCOCCCNc1ccc(-c2ccccc2)nn1	?	?	14µM*	13µM*	?	2.2µM*
Cc1ccc(N2C(=O)CSC23C(=O)N(CC(=O)NC2CCCCC2)c2ccccc23)cc1C (configuration not stated)	·	·	·	·	-1%	·
Nc1[nH]ncc1-c1ccc(Cl)cc1	23%	0%	2%	-5%	-8%	-4%
Cc1cc(C)c(NC(=O)C2CCN(c3nnc(C)c4c(C)n(-c5ccccc5)nc34)CC2)c(C)c1	·	·	·	·	-6%	·
CC(C)c1cc(-c2nc(-c3ccc(Cl)cc3)no2)n[nH]1	·	·	·	·	9.5µM*	·
CCOCCCNC(=O)c1ccc(NC(=O)N2CCCCc3ccccc32)cc1	·	·	·	·	1%	·
COc1ccc2sc(N(CCCN(C)C)C(=O)c3nc4ccccc4s3)nc2c1	23%	0%	10%	4%	-11%	12%
CCc1ccccc1NC(=O)CSC1=Nc2ccccc2C2=NC(Cc3ccccc3)C(=O)N12 (configuration not stated)	·	·	·	·	-6%	·
CCOCCOC(=O)c1ccc(NC(=O)/C=C/c2ccc(OC)c(OC)c2)cc1	·	·	-10%	·	-9%	·
O=C(COC(=O)c1n[nH]c2ccccc12)c1cc(F)ccc1F	-3%	-1%	-20%	-1%	?	2%
CCc1ccc(/C=C2/SC(=S)N(CCC(=O)Nc3cccnc3)C2=O)cc1	·	-1%	·	17%	0.85µM*	-9%
CCc1ccc(C(=O)COC(=O)c2nn(C)c(=O)c3ccccc23)cc1	-2%	-2%	1%	0%	19µM*	-4%
N#Cc1c(NC(=O)c2cccc(S(=O)(=O)Nc3ccc(C(=O)O)cc3)c2)sc2c1CCCC2	5%	-1%	·	8%	19µM*	0%
O=S(=O)(NCC1CCCO1)c1ccc(Cl)nc1 (configuration not stated)	0%	-2%	·	-1%	-1%	-1%
CCOc1ccc(C(CC(=O)O)NC(=O)COc2ccccc2OC)cc1OC (configuration not stated)	1%	-2%	22µM*	2%	-7%	-6%
O=C(O)C(Sc1ccc(Cl)cc1)Sc1ccc(Cl)cc1	·	·	-9%[9.22 µM]	·	·	·
O=C(NC(=O)c1ccccc1)Nc1ccc(Cl)cn1	21%	0.63µM*	·	1.5µM*	2.1µM*	1µM*
NC(=O)c1c(NC(=O)c2ccncc2)sc2c1CCCCCC2	4%	-5%	·	-4%	12µM*	0%
COc1cccc(CN2C(=O)c3ccccc3C2C(=O)NCCc2ccccc2)c1 (configuration not stated)	·	·	3%	·	-5%	·
O=C(O)Cc1ccc(NC(=O)c2ccc(Cl)c(Cl)c2)cc1	0%	2%	12%	12%	8.5µM*	-5%

Screening results (PubChem BioAssay)
